Compound activity as filed in PubChem.
LASV entry inh – qHTS for Inhibitors of binding or entry into cells for Lassa Virus; AID 540256, 2011; Potency, µM (highest dose often 37.9 µM), usual class: inhibitors; 300,000 compounds, 1.2% hits; Lassa virus pseudotype entry inhibition, cell reporter; calls by dose curve; tested in HEK293 cells; note: nearly all actives have a fitted effect of over 50% in size
Marburg entry inh – qHTS for inhibitors of binding or entry into cells for Marburg Virus. Marburg virus pseudotyped entry inhibition, cell reporter. 300,000 compounds, 1.8% hits. Potency, µM (titrated, usually from 37.8 µM), most hits filed as inhibitors. AID 540276, 2011; calls by dose curve; tested in HEK293 cells
RE007 growth inh – qHTS Assay for Inhibitors of the HIV-1 protein Vpr; Potency, µM (highest dose often 92.2 µM), most hits filed as inhibitors; S. pombe RE007 Vpr strain, BacTiter-Glo ATP luminescence, 24 h; AID 651644, 2012; 360,000 compounds, 0.21% hits; active = well fitted falling curve with a large enough effect; inconclusive = small, poorly fitted or top-dose-only effect; inactive = no such curve, though single readings can be large or run the other way; note: nearly all actives have a fitted effect of over 50% in size
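Fission yeast strain RE007, carrying one chromosomally integrated HIV-1 vpr copy, was seeded at OD 0.01 in PMG+AL medium with 23 nL pinned compound. After 24 h at 30 °C and 99% humidity, viability was read by BacTiter-Glo luminescence.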
Sm TGR inh – qHTS Assay for the Inhibitors of Schistosoma Mansoni Peroxiredoxins; purified TGR, DTNB reduction, TNB absorbance 405 nm; Potency, µM (top dose mostly 114 µM), hits mostly inhibitors; 360,000 compounds, 3% hits; note: nearly all actives have a fitted effect of over 60% in size
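First, TGR (20 nM dispensed) and NADPH were mixed with compound. Second, a 15 min room-temperature incubation followed. Third, further NADPH and then DTNB were added to start the reaction. Finally, TNB absorbance was monitored kinetically.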
HCV inh – qHTS Assay for Inhibitors of Hepatitis C Virus (HCV). Huh7.5.1 HCVcc-Cre infection, luciferase reporter, 44 h. 340,000 compounds, 3.4% hits. Potency, µM (doses to about 41.8 µM), usual class: inhibitors. AID 651820, 2012
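Luciferase read-out (15 sec integration) after a 15 min room-temperature substrate step quantifies HCVcc-Cre infection. Cells, 1,000 per well, had compound added 4 h post-plating, then virus at ~0.5 moi, and were cultured 44 h.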
FMDV inh – High Throughput Screening for Foot and Mouth Disease Virus Antivirals; FMDV antiviral cell-based qHTS; Potency, µM (top dose mostly 57.9 µM), most hits filed as inhibitors; 410,000 compounds, 1.2% hits; AID 1159524, 2015; calls by dose curve; tested in HEK293T cells; note: read-out not given here; nearly all actives have a fitted effect of over 45% in size
Numbers stand for hits; - = inactive; ? = inconclusive; . = not tested or not shown; [ ] = remark or other dose. The list is not random: actives were taken first. Their share in the collection is about 7.2%. Unless noted, calls come from the whole dose curve; as a rule, active = well fitted curve in the direction sought with a large enough effect; inconclusive = small, poorly fitted or top-dose-only effect, or another doubt; inactive = no such curve, though single readings can be large; an effect the other way counts as inactive or inconclusive.

SMILES	LASV entry inh	Marburg entry inh	RE007 growth inh	Sm TGR inh	HCV inh	FMDV inh
CC(C)=CCC/C(C)=C/Cc1c(O)ccc(C(=O)/C=C/c2ccc(O)cc2)c1O	?	-	?	-	25.1µM	?
Cc1nnc(N2CCC(C(=O)N3CCCCCC3)CC2)c2nn(-c3ccc(Cl)cc3)c(C)c12	.	.	-	-	8.9µM	-
COc1cccc(C(=O)Nc2ccc3nc(SCC(=O)N4CCc5ccccc54)sc3c2)c1	-	-	.	-	.	-
Cc1ccc(C(=O)NC(=S)Nc2cccnc2Cl)cc1	?	?	-	15.8µM	-	-
COc1ccc(/C(C)=N/NC(=O)c2nnn(-c3nonc3N)c2CN(C)c2ccccc2)cc1	.	.	-	-	-	-
CCOC(=O)C1CCN(C(=O)CSc2cc(=O)n(CC)c3ccccc23)CC1	-	-	-	-	11.2µM	-
Cc1ccc(N2C(=O)C3C4C=CC(CNC(=S)N5CCN(c6cccc(C)c6)C(C)C5)(O4)C3C2=O)cc1 (configuration not stated)	-	?	2µM	3.2µM	-	-
Nc1nc(N)c(N=Nc2ccc(Cl)cc2)c(=O)[nH]1	.	.	-	-	5.62µM	-
Cc1cccc(N2CCN(Cc3nnc(-c4cccc(Br)c4)o3)CC2)c1C	-	-	.	-	.	-
Cc1ccc(C(=O)N(Cc2ccco2)c2ccccn2)cc1	?	-	.	-	.	-
N#CC(C#N)=Cc1ccc(-c2ccccc2F)o1	-	-	-	4µM	-	-
O=C1C(Cl)=C(N2CCOCC2)C(=O)N1c1ccccc1F	-	?	-	40µM	-	-
Cc1csc(SCC(=O)Nc2sc3c(c2C#N)CCC3)n1	-	?	-	-	?	-
FC(F)(F)c1cccc(-c2noc(CN3CCOCC3)n2)c1	-	-	-	-	-	-
COC(=O)C1=C(C)[C@@H](O)[C@@H](C)[C@](C)(c2cc(OC)c(C)c(OC)c2COc2ccccc2)O1	-	-	.	.	.	.
Cc1nnnn1/C(=C\c1ccccc1)C(=O)OCC(=O)NC(C)(C)C	-	6.3µM	-	-	-	18µM
CCc1nnc(NS(=O)(=O)c2ccc(NC(=S)NC(=O)c3ccc(F)cc3)cc2)s1	-	-	-	45µM	-	-
Cc1ccc(NC(=S)NC(NC(=O)c2ccccc2C)C(Cl)(Cl)Cl)c(C)c1 (configuration not stated)	?	23.1µM	-	-	?	-
Cc1nc2c(OCc3ccc(C#N)cc3)cccn2c1N(C)Cc1cccs1	.	.	-[18.4 µM]	.	.	28µM
COc1ccc(N=Cc2nc(-c3ccccc3)oc2OC(C)=O)cc1	.	.	-	?	-	-
CCCCc1nn2c(=O)cc(COC(=O)c3cccc(NC(=O)c4cccc(Cl)c4)c3)nc2s1	-	.	.	-	.	-
CC(C)(C)OC(=O)N1CCc2onc(-c3ccc(-n4cc(C5=CCCCC5)nn4)cc3)c2C1=O	.	.	-	.	.	-
O=C(CSc1ccc(-c2ccco2)nn1)Nc1ccc(F)cc1	-	?	-	?	?	?
COC(=O)c1cc(C(=O)OC)n2c(C)cc3ccccc3c12	.	-	.	.	.	.
C[C@@]12C(=O)OC(=O)[C@@]1(C)[C@H]1CC[C@@H]2O1	.	3.3µM	.	.	.	.
SMILES	LASV entry inh	Marburg entry inh	RE007 growth inh	Sm TGR inh	HCV inh	FMDV inh
CN(C)c1ccc(CNCCC(Cc2ccccc2)c2ccco2)cc1 (configuration not stated)	?	15µM	-	-	?	-
COC(=O)NC(NC(=S)Nc1ccc([N+](=O)[O-])cc1)C(Cl)(Cl)Cl (configuration not stated)	-	?	-	20µM	?	-
O=S(=O)(c1ccc(NC(=S)N/N=C/c2c3ccccc3cc3ccccc23)cc1)N1CCOCC1	.	.	-	.	2.82µM	-
COc1cccc(CNC(=O)C(CC(C)C)NS(=O)(=O)c2ccc3c(c2)oc(=O)n3C)c1 (configuration not stated)	-	-	.	?	.	-
Cc1cc(C)c(C(=O)N2CCCC(CNS(=O)(=O)c3cccs3)C2)o1 (configuration not stated)	.	.	-	-	-	?
CCCN(CCC)CC(O)Cn1cc(/C=C/C(=O)c2ccc(OCC)cc2)c2ccccc21 (configuration not stated)	?	?	.	-	.	-
Cc1ccc(N/C(N)=N/c2nc3c(c(=O)[nH]2)CCCC3)c(C)c1	?	?	-	-	-	.
CC(=O)Nc1cc(-c2ccc(C(=O)NC3CC3)cc2)cn2c(-c3cccc(C(C)=O)c3)cnc12	.	.	-	.	.	?
